FMDV inh: blocks foot and mouth disease virus; FMDV antiviral cell-based qHTS; Potency, µM (doses to about 57.9 µM), inactives show top-dose activity change, negative = inhibition, hits mostly inhibitors; actives 1.2% (n = 410,000); AID 1159524; calls by dose curve; tested in HEK293T cells; also: read-out not given here; nearly all actives have a fitted effect of over 45% in size
VACV mCherry inh: inhibitors of vaccinia virus infection (mCherry reporter signal). Vaccinia virus mCherry reporter infection, fluorescence. Potency, µM (highest dose often 36.5 µM), for the others: top-dose activity change, negative = inhibition, usual class: inhibitors. actives 0.63% (n = 310,000); calls by dose curve; tested in A549 cells; also: nearly all actives have a fitted effect of over 35% in size
MARV entry inh: blocks Marburg virus binding to or entry into cells | Potency, µM (doses to about 37.8 µM), for inactives: at the highest dose activity change, negative = inhibition, usual class: inhibitors | AID 540276 | actives 1.8% (n = 300,000) | Marburg virus pseudotyped entry inhibition, cell reporter; calls by dose curve; tested in HEK293 cells
Vaccinia Venus: vaccinia inhibition (Venus reporter) | Vaccinia virus Venus reporter expression, fluorescence | Potency, µM (doses to about 36.5 µM), for the others: top-dose activity change, negative = inhibition, most hits filed as inhibitors | actives 0.46% (n = 330,000); calls by dose curve; tested in A549 cells; also: nearly all actives have a fitted effect of over 30% in size
Lassa entry inh: blocks Lassa virus binding to or entry into cells; Potency, µM (series often up to 37.9 µM), without a hit: top-dose activity change, negative = inhibition, usual class: inhibitors; Lassa virus pseudotype entry inhibition, cell reporter; actives 1.2% (n = 300,000); AID 540256; calls by dose curve; tested in HEK293 cells; also: nearly all actives have a fitted effect of over 50% in size
Sm TGR block: blocks Schistosoma mansoni thioredoxin glutathione reductase; Potency, µM (series often up to 114 µM), for inactives: top-dose activity change, negative = inhibition, actives largely listed as inhibitors; purified TGR, DTNB reduction, TNB absorbance 405 nm; actives 3% (n = 360,000); Q962Y6; active = well fitted inhibition curve with a large enough effect; inconclusive = small, poorly fitted or top-dose-only effect; inactive = no such curve, though single readings can be large or run the other way; also: nearly all actives have a fitted effect of over 60% in size
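Kinetic colorimetric format: TGR-catalysed, NADPH-driven DTNB reduction monitored via TNB absorbance. Enzyme dispensed at 20 nM; compound exposure 15 min at room temperature before reaction start.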
Numbers without * were called inactive; i = inactive; ? = inconclusive; . = no result given; [ ] = remark or other dose. Only some compounds are listed: those with a hit (about 5.4% of all), similar ones and a draw of the others. % is scaled to controls: 0 for no effect and ±100 for the full control effect; potency is read from the fitted curve at half-maximal effect.

SMILES | FMDV inh | VACV mCherry inh | MARV entry inh | Vaccinia Venus | Lassa entry inh | Sm TGR block
Cc1ccc(/C=C/c2nc3ccccc3s2)s1 | ? | -7% | ? | -6% | 6.3µM* | 4%
N#CC1=C2SCN(Cc3ccco3)CN2C(=O)CC1c1c(F)cccc1Cl (stereo not drawn) | -19% | i | . | -1% | . | 45µM*
O=C(Cc1ccc(S(=O)(=O)N2CCOCC2)s1)NCC(=O)Nc1ccccc1Br | -3% | -5% | 1% | -5% | -19% | 56µM*
Cc1ccc(NC(=O)c2cc(CN3CCOCC3)on2)cc1Cl | 38% | -4% | . | -10% | ? | -9%
Cc1ccc(OCCCCNC(C)c2ccccc2)c(C)c1 (stereo not drawn) | -29% | -16% | 11µM* | -16% | ? | 7%
COC(CNC(=O)C1CCCN1C(=O)OCc1ccccc1)OC (stereo not drawn) | -7% | i | ? | -14% | 15%[46.1 µM] | 3%
Cc1cc(O)c(C(c2cccc(Cl)c2)N2CCN(c3ccccc3)CC2)c(=O)n1Cc1ccco1 (stereo not drawn) | ? | -10% | . | -10% | ? | 4µM*
COc1cccc(N2CC(O)=C(c3nc4ccccc4c(=O)[nH]3)C2=N)c1 | . | ? | ? | 2.8µM* | ? | 18%
Cc1cccc(CNC(=O)c2cnn(-c3nccc(-c4ccccc4C(F)(F)F)n3)c2C)n1 | -10% | -10% | . | -12% | . | .
CCOc1cc(/C=N/Nc2nc3ccccc3[nH]2)cc(Br)c1OCC(=O)N(C)C | ? | ? | ? | ? | ? | 10%
N/C(=N\OC(=O)c1ccc(Cl)cc1)c1ccccn1 | -79% | . | ? | . | ? | 7%
CCOc1cccc(C2c3[nH]c4ccccc4c3CCN2C(=O)Cc2cccc(OCC)c2OCC)c1 (stereo not drawn) | -7% | -11% | ? | -2% | -12%[46.1 µM] | -3%
Cc1ccc(NC(=O)NCCc2c(C)nn(C)c2C)c(Cl)c1 | 15% | -11% | . | -2% | 5%[46.1 µM] | 3%
CCc1ccc(NC(=O)C2CCCN(S(=O)(=O)c3c(C)noc3/C=C/N(C)C)C2)cc1 (stereo not drawn) | 0% | -3%[7.34 µM] | -5%[46.1 µM] | -13%[7.34 µM] | 9%[46.1 µM] | 0%
C=CCN1c2ccccc2[C@]23CCC(=O)N(Cc4ccco4)C2=NC(C(=O)OC)=C(C(=O)OC)[C@H]13 | . | . | -1%[14.2 µM] | . | . | .
COC(=O)c1cccc(S(=O)(=O)N(Cc2ccco2)Cc2cc3cc(OC)ccc3[nH]c2=O)c1 | 22µM* | . | -22% | . | ? | 28µM*
CC(C)Cn1c(O)c(/C=C2\C=NN=C2c2ccccc2)sc1=S | 0% | ? | ? | ? | 13µM* | 2%
N#Cc1ccc2c(c1)NC(=O)C1CCCN21 (stereo not drawn) | -7% | -10% | -29%[46.1 µM] | -2% | -1% | 20µM*
COc1cccc(-c2cc3c(c(OC)c2)OCCN(Cc2cccn2-c2ccccn2)C3)c1 | 1% | -16% | . | -1% | . | .
O=C(NC(=S)Nc1ccc(F)c(Cl)c1)C1CC1 | 4% | i | 1%[46.1 µM] | -11% | ? | 16µM*
COCCn1c(C)cc(C(=O)CSc2nnc(C)s2)c1C | 7.9µM* | -15% | ? | -2% | ? | 1%
O=C(C1CCCN(S(=O)(=O)c2cccc3nsnc23)C1)N1CCc2ccccc2C1 (stereo not drawn) | 25µM* | -23% | -48% | -16% | ? | -26%
Cc1ccc(CNC(=O)Cn2ccn(-c3cccc(Cl)c3)c(=O)c2=O)cc1 | 2% | -9% | . | -6% | 3%[46.1 µM] | -1%
COc1ccc(N(CC(=O)NCCSCc2ccco2)S(=O)(=O)c2ccccc2)cc1Cl | -3% | -18% | ? | -16% | ? | 18µM*
Clc1ccc2c(N/N=C/c3ccc(Br)cc3)ccnc2c1 | -33% | ? | 3.3µM* | ? | ? | -3%
COc1ccc(Cn2c(C(=O)O)c(CNCCc3ccco3)c3ccc(OC)cc32)cc1 | 11% | 2% | . | -3% | 10%[46.1 µM] | 45µM*
CN(C)[C@H]1CCN([C@@H]2C[S+](=O)([O-])N[C@@H]2COCc2ccccc2)C1 | . | . | . | . | 4%[46.1 µM] | .

From PubChem
